Structures can show the parent of a compound that is named as a salt.
Legend:
[1] = target: IKZF1 (dCK*-IKZF1 fusion in HEK293FT) (UniProt Q13422); experiment: inhibition of IKZF1 HTRF signal (DMSO = 0%, pomalidomide 10 uM = 100%); higher = lower IKZF1 protein level; details: compound concentration: 5 uM, overnight (~20 h)
How it was run: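 HEK293FT cells stably expressing a dCK*-IKZF1 fusion (2000/well, 384-well) were treated overnight at 37 °C with 5 μM compound in single wells. They were then lysed 30 min at room temperature, and lysate was incubated overnight with a commercial HTRF total-IKZF1 antibody kit. The time-resolved FRET ratio (665/620 nm) was background-subtracted. Percent inhibition of IKZF1 signal was normalised per plate to vehicle (0%) and a reference degrader (100%).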

[2] = test system: HEK293FT dCK*-only; experiment: relative growth in counter assay (no AraC = 100%, AraC + DMSO = 0%); higher = more growth rescue independent of IKZF1; details: compound concentration: 5 uM; AraC concentration: 0.3 uM; overnight pretreatment + 4 days AraC
How it was run: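 In 384-well plates, 300 HEK293FT cells per well expressing an engineered kinase construct alone got 5 μM compound 2 h after seeding. After overnight at 37 °C, 0.3 μM nucleoside suicide substrate plus medium was applied for 4 days. Counting of Hoechst 33342-stained nuclei by imaging on day 5 was normalised per plate, with 100% for no-substrate wells and 0% for substrate plus vehicle.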

[3] = test system: HEK293FT dCK*-IKZF1; experiment: relative growth recovery (pomalidomide 10 uM = 100%, DMSO = 0%); higher = more growth rescue (IKZF1 fusion degradation); details: compound concentration: 5 uM; AraC concentration: 0.3 uM; overnight pretreatment + 4 days AraC
How it was run: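 On day 5, whole-well imaging was used to count Hoechst 33342-stained nuclei of HEK293FT cells stably carrying a deoxycytidine kinase–IKZF1 fusion. These cells had received 5 μM compound 2 h after seeding, followed after overnight at 37 °C by a nucleoside suicide substrate at 0.3 μM plus medium for 4 days. Growth recovery was normalised on each plate against a reference degrader and vehicle, which defined 100% and 0%, and values are duplicate means from separate days.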

Chain of IKZF1 (dCK*-IKZF1 fusion in HEK293FT) (Q13422 whole entry, looked up, the tested form may be a part): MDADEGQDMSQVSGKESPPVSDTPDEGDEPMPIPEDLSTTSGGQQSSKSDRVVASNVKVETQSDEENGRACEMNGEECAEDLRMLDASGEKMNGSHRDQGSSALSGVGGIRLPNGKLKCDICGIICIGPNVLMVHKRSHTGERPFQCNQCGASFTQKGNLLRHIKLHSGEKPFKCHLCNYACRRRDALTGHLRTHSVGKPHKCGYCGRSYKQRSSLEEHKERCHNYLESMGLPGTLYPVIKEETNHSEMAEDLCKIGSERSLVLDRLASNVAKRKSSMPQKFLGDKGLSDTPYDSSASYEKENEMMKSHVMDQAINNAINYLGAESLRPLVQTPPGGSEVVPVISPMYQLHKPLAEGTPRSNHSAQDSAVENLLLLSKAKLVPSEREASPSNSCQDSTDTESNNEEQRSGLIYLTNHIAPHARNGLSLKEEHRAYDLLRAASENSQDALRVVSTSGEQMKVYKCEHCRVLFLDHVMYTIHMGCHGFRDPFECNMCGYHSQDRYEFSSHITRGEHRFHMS

| SMILES | inhibition of IKZF1 HTRF signal [1] | relative growth in counter assay [2] | relative growth recovery [3] |
| --- | --- | --- | --- |
| C[C@H]1NCc2cc(-c3ccc4c(=O)c(C(=O)O)cn(C5CC5)c4c3OC(F)F)ccc21 [Garenoxacin (Mesylate hydrate)] | -29% | -3.04% | -1.59% |
| O=C(Nc1cnc(Cl)nc1)c1ccc(F)c(F)c1 | -25.3% | 1.83% | 4.13% |
| Cc1ccc(/C=C2\CNC/C(=C\c3ccc(C)cc3)C2=O)cc1 | -70% | -34.5% | -12.6% |
| Oc1c(Cl)cc(Cl)c(Cl)c1Cc1c(O)c(Cl)cc(Cl)c1Cl [Hexachlorophene] | -78.9% | 0.51% | -1.27% |
| Cc1ccc(-c2ccc(C)cn2)nc1 [abametapir] | -30.6% | 4.64% | 0.52% |
| O=C(CCCCCCC(=O)Nc1ccccc1)NO [Vorinostat (SAHA, MK0683)] | -29.5% | -30.5% | -11.6% |
| Clc1ccc(CSC(Cn2ccnc2)c2ccc(Cl)cc2Cl)cc1 (stereo unspecified) | -35.5% | -4.03% | -1.39% |
| Cc1noc(C)c1-c1ccc(-c2cc(C(N)=O)c(NC(N)=O)s2)c(O[C@H]2CCNC2)c1 | -26% | 4.03% | 3.93% |
| CCCCC(F)(F)C(=O)CC[C@H]1[C@H](O)CC(=O)[C@@H]1CCCCCCC(=O)O [Lubiprostone] | -43.7% | -3.38% | -1.27% |
| C/C=C(/C(=C/C)c1ccc(O)cc1)c1ccc(O)cc1 [dienestrol] | -24% | -2.14% | -1.6% |
| COc1cc(N2CCN(C)CC2)ccc1Nc1nccc(-c2cn(C)c3cnccc23)n1 | -30.7% | -9.1% | -0.12% |
| O=S(=O)(O)CCCS(=O)(=O)O | 17.9% | 1.16% | -1.31% |
| O=C(Nc1cc(C(F)(F)F)ccc1O)Nc1cc(C(F)(F)F)ccc1O | -27.7% | -5.68% | -1.77% |
| NS(=O)(=O)Cc1noc2ccccc12 [zonisamide] | -28.2% | 2.4% | -2.26% |
| CCN(CC)CCCC(C)Nc1c2ccc(Cl)cc2nc2ccc(OC)cc12 (stereo unspecified) | 57.3% | -34.1% | -13.4% |
| CC(CN(C)C)CN1c2ccccc2Sc2ccccc21 (stereo unspecified) | -50.1% | 1.07% | -2.14% |

| SMILES | inhibition of IKZF1 HTRF signal [1] | relative growth in counter assay [2] | relative growth recovery [3] |
| --- | --- | --- | --- |
| O=C(Nc1ccc(S(=O)(=O)C(F)(F)F)cc1)C1=CCN(c2ncccc2C(F)(F)F)CC1 | -40.9% | 62.2% | 53.1% |
| COC1CCN(c2cccc(-c3cc(NC(C)=O)nc(-n4nc(C)cc4C)n3)n2)CC1 | -25.1% | 7.56% | -1.86% |
| C=C(NNC(=S)NNC(=S)Nc1ccccc1Cl)c1ccccn1 | 0.77% | -34.8% | -12.8% |
| O=C1Nc2ccc(Cl)cc2[C@@](C#CC2CC2)(C(F)(F)F)O1 [Efavirenz] | 19.7% | 3.1% | 2.08% |
| O=C(NC(NC(=S)Nc1ccc(F)c([N+](=O)[O-])c1)C(Cl)(Cl)Cl)C(c1ccccc1)c1ccccc1 (stereo unspecified) | -19.4% | -20.4% | -10.6% |
| C=CC(=O)Nc1cccc(Oc2nc(Nc3ccc(N4CCN(C)CC4)cc3)ncc2Cl)c1 | 23.4% | -29.5% | -9.69% |
| CC[C@]1(O)C[C@H]2C[N@@](CCc3c([nH]c4ccccc34)[C@@](C(=O)OC)(c3cc4c(cc3OC)N(C=O)[C@H]3[C@@](O)(C(=O)OC)[C@H](OC(C)=O)[C@]5(CC)C=CCN6CC[C@]43[C@@H]65)C2)C1 [Vincristine (sulfate)] | -10.4% | -34.5% | -11.7% |
| CC[C@@]1(O)C(=O)OCc2c1cc1n(c2=O)Cc2cc3c(CN(C)C)c(O)ccc3nc2-1 [Topotecan (Hydrochloride)] | 1.64% | -36.8% | -15.9% |
| Nc1cc(N2CCCCC2)nc(N)[n+]1[O-] | -27.1% | -5.79% | -0.55% |
| COc1ccc(CN2CCN(C(c3ccc(F)cc3)c3ccc(F)cc3)CC2)c(OC)c1OC | -50.6% | 1.19% | 0.625% |
| Nc1c2ccccc2nc2ccccc12 | 58.6% | -34.8% | -14% |
| c1ccc(-c2ccc(C(c3ccccc3)n3ccnc3)cc2)cc1 (stereo unspecified) | 17.6% | 3.99% | -0.555% |
| OC1(c2ccc(Cl)c(C(F)(F)F)c2)CCN(CCCC(c2ccc(F)cc2)c2ccc(F)cc2)CC1 | -28.8% | -26% | -5.21% |
| O=C1C=Cc2cc(Br)ccc2C1=O [bonaphthone] | 23% | 1.29% | -2.85% |
| O=C(O)C(O)Cc1ccc(O)c(O)c1 (stereo unspecified) [Sodium Danshensu] | -50.2% | 0.01% | -0.76% |
| O=c1c(O)c(-c2ccc(O)c(O)c2)oc2cc(O)ccc12 [Fisetin (Fustel)] | 11.3% | -3.66% | -3.06% |

Source: the supplement of paper PMC12340641
